HSP90 refold inh: HSP90 inhibitors, primary screen, cell lysate, luminescence | Rabbit reticulocyte lysate, luciferase refolding luminescence, 3 h | inhibition, % at 5.6 µM | 290,000 tested, 0.91% active;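 active = inhibition above the screen-wide mean plus 3 SD, computed separately per campaign, cut at about 16% in these data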;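 note: 0% = DMSO wells and 100% = 60 µM geldanamycin wells; inhibitors lower the luminescence because luciferase stays unfolded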
DAX1 inh: DAX1 (NR0B1) inhibitors, primary screen, cell-based, HEK293, Gal4-DAX1, luciferase luminescence; Nuclear receptor subfamily 0 group B member 1 (Homo sapiens), P51843; HEK293 Gal4-DAX1 luciferase reporter; inhibition, % at 6.75 µM; 340,000 tested, 0.99% active; AID 504766, 2011;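 active = inhibition above the mean over all tested compounds plus 3 SD, cut at about 4.2% in these data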;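 note: 0% = DAX1-transfected cells with DMSO and 100% = empty-vector control cells with DMSO; inhibition shows as a rise in luminescence from relieved DAX1 repression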
Target sequence (P51843 207-470 limits assumed): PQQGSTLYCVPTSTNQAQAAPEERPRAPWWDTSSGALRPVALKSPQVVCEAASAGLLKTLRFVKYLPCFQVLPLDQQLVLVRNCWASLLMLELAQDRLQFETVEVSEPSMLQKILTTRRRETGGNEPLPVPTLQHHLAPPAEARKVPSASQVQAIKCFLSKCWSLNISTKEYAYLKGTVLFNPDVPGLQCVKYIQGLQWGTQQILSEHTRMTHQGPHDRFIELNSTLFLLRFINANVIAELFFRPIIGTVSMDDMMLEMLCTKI
AHR act: AHR activators, primary screen, cell-based, luminescence, luciferase reporter, human; Aryl hydrocarbon receptor (Homo sapiens), P35869; 320,000 tested, 2.5% active; AHR-responsive luciferase reporter cells; activation, % at 5 µM; in the data active = activation above about 47%;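 note: 0% = vehicle wells and 100% = reference agonist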
HSF1 inhib: HSF1 inhibitors in luciferase reporter cells, primary screen, cell-based, NIH3T3, luminescence. NIH3T3-HGL HSE-luciferase, MG132-induced, luminescence 8 h; hits give low values. activity change, negative = inhibition, % at 7.5 µM (by protocol). 300,000 tested, 0.77% active;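 active = more than half of replicate wells show activity change below -50%, luminescence cut by over half; inconclusive = some wells, but at most half, below -50%; inactive = no replicate well below -50%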;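 note: luciferase reports HSF-1 transcriptional activity via heat shock element; 0% = median of DMSO wells and -100% = zero luminescence signal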
HSF-1 act: HSF-1 activators, primary screen, NIH3T3-HGL cells, MG132 stress, luminescence, single point; 300,000 tested, 1.7% active; NIH3T3-HGL HSF-1 luciferase reporter, 8 h; 100% = twice DMSO control signal; activation, % at 9 µM;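 active = mean replicate activation of at least 50% with a set share of replicates each reaching 50%; inconclusive = only one of those two conditions met; inactive = mean below 50% and too few replicates reaching it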;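 note: 0% = median of the neutral control wells and 100% = twice that signal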
FXN GAA850 act: FXN promoter activators, primary screen, cell-based, luciferase luminescence, HEK293 lucGAA850; HEK293 lucGAA850 FXN promoter luciferase reporter, 24 h; percent of 10 µM SAHA response; activation, % at 6 µM; 360,000 tested, 0.56% active; AID 540364, 2011;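 active = activation above the average of all compounds screened plus 3 SD, cutoff fixed separately per campaign, cut at about 7.5% in these data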;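 note: 0% = DMSO wells and 100% = 10 µM SAHA wells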
* = called active by the depositor; u = inconclusive; x = not tested or not shown. A selection: hits, their analogues and other compounds. The true share with any hit is near 5.9%.

SMILES | HSP90 refold inh | DAX1 inh | AHR act | HSF1 inhib | HSF-1 act | FXN GAA850 act
Fc1ccc(Nc2nc(-c3cccnc3)cs2)cc1 | 3 | 8.0* | 39 | 10 | 7 | 7
Cc1ccc2nc(NC(=S)NC(=O)c3ccco3)sc2c1 | 2 | 5.2* | 9 | 9 | 36 | 2
CN(C)CCCNC(=O)C(=O)NCC(c1cccs1)S(=O)(=O)c1ccc(F)cc1 (stereo not given) | x | 2 | -1 | 1 | 7 | 1
CN(CC1COc2ccccc2O1)C(=O)Cn1cc(C(F)(F)F)ccc1=O (stereo not given) | x | 1 | 0 | x | x | -1
CC(C)CC1NC(=O)N(CC(=O)Nc2cccc(Br)c2)C1=O (stereo not given) | x | 0 | 3 | x | x | 2
CC(=O)Nc1ccc(S(=O)(=O)Nc2nc3ccccc3s2)cc1 | 4 | -1 | 11 | -3 | 7 | 0
O=C(Nc1ccc2c(c1)OCCO2)c1ccc(Cl)c([N+](=O)[O-])c1 | 1 | 3 | 0 | 11 | 8 | 3
CCOc1ccc(NC(=O)COc2ccc(C(=O)NCC3CCCO3)cc2OC)cc1 (stereo not given) | x | 1 | 3 | x | x | -1
CC(C)Oc1ccc(C(=O)Nc2c3c(nn2C(C)(C)C)CS(=O)(=O)C3)cc1 | -1 | 0 | 1 | -4 | -6 | 1
COc1ccc(CN2CCNC(=O)C2CC(=O)NC2CC(C)(C)CC(C)(C)C2)cc1OC (stereo not given) | -1 | 0 | -1 | -70* | -79 | 1
Cc1ccc2[nH]c(-c3cccc(F)c3)cc(=O)c2c1 | -2 | 2 | 50* | -23 | -29 | 1
CCN1c2ccccc2NC2C1C(C(C)=O)C(=O)N2c1ccc(Cl)cc1 (stereo not given) | -2 | 0 | 83* | 17 | 47 | 0
COC(=O)c1c(NC(=O)c2cccnc2)sc(C(=O)N(C)C)c1C | 4 | 0 | 16 | -18 | -37 | 1
CC1CCN(S(=O)(=O)c2cccc(C(=O)Nc3nncs3)c2)CC1 | -2 | 1 | 4 | -2 | 7 | 1
Cc1cccc(NC(=O)C(C)Sc2nnc(-c3cccnc3)o2)c1 (stereo not given) | x | -1 | 0 | x | x | 2
CCOc1ccc(/C=N/NC(=O)C(O)c2ccccc2)c(O)c1 (stereo not given) | -6 | -1 | 3 | -82* | -86 | -1
CC(=O)Nc1cc(NC(C)=O)cc(C(=O)OCC(=O)N(c2ccccc2)C2CCS(=O)(=O)C2)c1 (stereo not given) | x | 0 | 0 | x | x | -1
COc1ccc(S(=O)(=O)N2CCCCC2)cc1NC(=O)Cc1ccc(Br)cc1 | x | 0 | x | x | x | 3
CCn1c(=O)c2c3c(sc2n2cnnc12)CCC3 | 2 | 1 | 2 | -58* | -68 | 1
CCOC(=O)c1c(C)[nH]c(C)c1C(=O)COc1ncnc2cc([N+](=O)[O-])ccc12 | 2 | -2 | 17 | 17 | 66* | 0
O=C(Nc1ccc(F)cc1)C1CCC(N2C(=O)c3ccccc3C2=O)CC1 (stereo not given) | 1 | -1 | -1 | -17 | 4 | -3
O=C(Nc1ccc(O)c(-c2nc3ccccc3s2)c1)c1cc(=O)c2ccccc2o1 | 2 | -1 | 2 | -11 | 3 | -1
FC(F)(F)c1cccc(NC(=S)Nc2cccc(NC(=S)Nc3cccc(C(F)(F)F)c3)n2)c1 | -1 | 2 | 66* | -4 | 2 | 7
Cc1cnc(NC(=O)CSc2nnc(-c3ccccc3)o2)s1 | 14 | 6.4* | 4 | 46 | 61* | 3
O=[N+]([O-])c1ccc2nc(SCc3cn4cccnc4n3)[nH]c2c1 | 3 | 1 | 51* | -1 | -4 | 2
SMILES | HSP90 refold inh | DAX1 inh | AHR act | HSF1 inhib | HSF-1 act | FXN GAA850 act
c1csc(-c2ccn[nH]2)c1 | -2 | -1 | 6 | -12 | 6 | -1
CCN(CC)c1ccc([N+](=O)[O-])cc1C(=O)N1CCOCC1 | 8 | 0 | 1 | 8 | 55* | 2
CC(=O)N1CCC(=NNc2nc3ccccc3s2)CC1 | 8 | 0 | 40 | -35 | -45 | 4
NC1=NS(=O)(=O)NC1c1cccc(F)c1 (stereo not given) | -2 | 4 | 0 | 5 | -1 | 0
CC(C)(C)Cc1nnc(NS(=O)(=O)c2ccc(F)cc2)s1 | 0 | 0 | 9 | -53* | -65 | 1
CCOC(=O)Cc1nn(Cc2nc(-c3ccc(C)cc3)cs2)c(=O)c2ccccc12 | -2 | 1 | 3 | -1 | 11 | -2
O=C(/C=C/c1cn(CC(O)CN2CCCCCC2)c2ccccc12)c1cccs1 (stereo not given) | 2 | -2 | 12 | 28 | u | -1
COC(=O)c1cc(C(=O)Nn2cnnc2)cc([N+](=O)[O-])c1 | -6 | 0 | 1 | -2 | -14 | 0
COC(=O)c1ccccc1NC(=O)C1CCCC1 | -2 | 1 | 2 | -1 | 7 | 1
COc1ccc2oc(C(=O)OCC(=O)N3CCCCC3)c(C)c2c1 | x | 4.9* | 3 | 18 | 24 | 3
Cn1c2ccccc2c2nn(-c3ccccc3)c(=O)cc21 | 7 | 0 | -7 | 2 | -1 | -1
C/C(=N\Nc1ccc(F)cc1F)c1ccc(N2CCOCC2)cc1 | -2 | 3 | 41 | -3 | 21 | 4
COc1ccc(OC)c(Nc2ncnc3sc(-c4ccccc4)cc23)c1 | 5 | 1 | 69* | -5 | -1 | 2
O=C(COC(=O)c1ccc(Br)o1)NCc1ccco1 | 1 | 0 | 1 | 3 | 1 | 1
COc1c2c(nc3occc13)C(CC=C(C)C)(OC)C(OC(C)=O)CC2 (stereo not given) | -1 | 0 | 73* | 2 | 3 | -2
Cc1cccc(-c2c3c(nc4c2c(=O)n(C)c(=O)n4C)-c2ccccc2C3O)c1 (stereo not given) | x | 1 | 6 | -2 | 4 | 2
COCCCNC(=O)c1oc2ccc(S(=O)(=O)N3CCOCC3)cc2c1C | -2 | 4.9* | 1 | 2 | 26 | -1
N#C/C(=N\Nc1cccc2ccccc12)c1nnc2n1CCCCC2 | 1 | 1 | 54* | 3 | -6 | 3
O=C1NC(Cc2ccccc2)C(=O)Nc2ccc(Br)cc21 (stereo not given) | 0 | 0 | -2 | 14 | 26 | 0
COc1ccc(C(=O)Nc2cc(Cl)ccc2OC(=O)c2ccc(OC)cc2)cc1 | -3 | 1 | 22 | 8 | 20 | 6
CCCc1nc2c(C)cc(C)cc2c(N)c1CC | -1 | 1 | 47* | -6 | 2 | -1
Cc1nn(-c2ccccc2)c(C)c1/C=N/NC(=O)CSc1nnc(SCc2ccc(Cl)cc2)s1 | -1 | 0 | 20 | 37 | 68* | 1
Cc1cc(NCc2ccccn2)n2ncc(-c3ccccc3)c2n1 | -1 | 4.7* | 74* | 39 | 76* | 2

From PubChem BioAssay
